Active and inactive are the calls of the source.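 The calls were made as follows: active = differentiation response of at least 50%, scaled between solvent and reference control, from cells with both markers; inactive = the rest.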
Test: promoters of myeloid differentiation in arrested cells, primary screen, cell-based, GFP/MAC1 double positive, flow cytometry, validation set (AID 588685);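 also: compound exposure lasts four days before antibody staining and flow analysis; 0% = DMSO wells and 100% = 5 µM fulvestrant positive control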
Conditions: ER-HoxA9 marrow cells, stronger effect = higher value, normalized: vehicle 0, fulvestrant 100

Row | SMILES | differentiation response
1 | Cc1ccc2[nH]c3c(c2c1)CN(C)CC3 | -8.27% (inactive)
2 | COc1ccc2[nH]c3c(c2c1)CCn1c-3nc2ccccc2c1=O | 0% (inactive)
3 | CC(=O)O[C@H]1CSC[C@H]1NC(=O)c1ccccc1 | -13.1% (inactive)
4 | CC(=O)Oc1ccc2occ(/C=N/c3cc(=O)[nH]c(=S)[nH]3)c(=O)c2c1 | 40.2% (inactive)
5 | O=C(O)CCSc1nc2ccccc2s1 | 17.6% (inactive)
6 | CCOc1ccc(C(=O)/C=C/c2cc(OC)c(OC)c(OC)c2)cc1 | 40.2% (inactive)
7 | COC(=O)c1cc(OC)c(OC)c(OC)c1[N+](=O)[O-] | -21.2% (inactive)
8 | COC(=O)c1[nH]c2ccccc2c1NC(=O)CN1CCN(C/C=C/c2ccccc2)CC1 | -13.1% (inactive)
9 | Cc1ncc([N+](=O)[O-])n1CC(C)O (centres undefined) | -9.89% (inactive)
10 | Clc1ccccc1CN1CCc2sccc2C1 | -4.99% (inactive)
11 | CC[C@]1(O)C[C@@H]2CN(CCc3c([nH]c4ccccc34)[C@@](C(=O)OC)(c3cc4c(cc3OC)N(C)[C@H]3[C@@](O)(C(=O)OC)[C@H](OC(C)=O)[C@]5(CC)C=CCN6CC[C@]43[C@@H]65)C2)C1 | 3.03% (inactive)
12 | O=C(CCCN1CC=C(n2c(=O)[nH]c3ccccc32)CC1)c1ccc(F)cc1 | -19.6% (inactive)
13 | CCOc1cccc(N2C(=O)CC(N(CCc3ccc(OC)c(OC)c3)C(=O)CC)C2=O)c1 (centres undefined) | -18% (inactive)
14 | COC(=O)C1=C(C)NC(C)=C(C(=O)OC)C1c1ccccc1[N+](=O)[O-] | -8.27% (inactive)
15 | CC(COc1ccccc1)NC(C)C(O)c1ccc(O)cc1 (centres undefined) | -19.6% (inactive)
16 | COc1ccc2oc(=O)c(-c3nc(C)cs3)cc2c1 | -1.82% (inactive)
17 | CC(=O)Oc1cc(C(C)C)c(OCCN(C)C)cc1C | 19.2% (inactive)
18 | O=C(NNC(=O)c1cccs1)c1ccco1 | 1.41% (inactive)
19 | CC(C)Oc1ccc(C(CC(=O)O)c2ccc(F)cc2)cc1 (centres undefined) | -18% (inactive)
20 | Cc1ccccc1-c1coc2cc(O)ccc2c1=O | -14.7% (inactive)

Row | SMILES | differentiation response
21 | CCN(CC)CCOC(=O)C1(C2CCCCC2)CCCCC1 | -27.6% (inactive)
22 | NC(=O)OCC(COC(N)=O)c1ccccc1 | -1.82% (inactive)
23 | CC(C)[N+]1(C)[C@@H]2CC[C@H]1CC(OC(=O)C(CO)c1ccccc1)C2 (some centres undefined) | -9.89% (inactive)
24 | Cc1ccccc1OCCSc1nc2ncnc(N)c2[nH]1 | -8.27% (inactive)
25 | CC(=O)NCCCCCCNC(C)=O | -22.8% (inactive)
26 | CCN(Cc1ccncc1)Cc1nc(Cc2ccccc2Cl)no1 | -27.6% (inactive)
27 | CCOC(=O)NN1C(=O)c2ccccc2NC1c1ccc(OC)c(OC)c1 (centres undefined) | 46.6% (inactive)
28 | COc1ccc2c(c1)c(CC(=O)O)c(C)n2C(=O)c1ccc(Cl)cc1 | -13.1% (inactive)
29 | CC1=CC2(O)OCCN(CCO)C2=CC1=O (centres undefined) | 3.03% (inactive)
30 | Cc1ccccc1C(OCCN(C)C)c1ccccc1 (centres undefined) | -22.8% (inactive)
31 | COC1(C)CC2C(CC1OC(=O)c1cc([N+](=O)[O-])cc([N+](=O)[O-])c1)C2(C)C (centres undefined) | -18% (inactive)
32 | O=C1OC(c2ccc(O)cc2)(c2ccc(O)cc2)c2ccccc21 | -24.4% (inactive)
33 | Cn1c(=O)c2c(ncn2CC(O)CO)n(C)c1=O (centres undefined) | -8.27% (inactive)
34 | Cc1cnc(C(=O)N2CCCC(C(=O)c3ccc(Cl)cc3C)C2)cn1 (centres undefined) | -18% (inactive)
35 | CN(C)C(=O)C12CCC(C)(c3nc4ccccc4nc31)C2(C)C (centres undefined) | 1.41% (inactive)
36 | CCOC(=O)c1ccc(N2C(=O)C(CC(N)=O)N(CCc3ccc(OC)c(OC)c3)C2=S)cc1 (centres undefined) | -21.2% (inactive)
37 | Cc1cnc(C(=O)NCCc2ccc(S(=O)(=O)NC(=O)NC3CCCCC3)cc2)cn1 | -3.43% (inactive)
38 | COc1cccc2c1C(=O)O/C2=C/c1ccc2c(c1)OCO2 | -24.4% (inactive)
39 | COc1ccc(C2N3CC4(C)CN2CC(C)(C3)C4)cc1OC (centres undefined) | -13.1% (inactive)
